According to PMC5540273 (PLoS ONE, 2017):

Assays:
Details in all cases: concentration: 1 μM, replicates: in singlicate; n = 1
EPHA4 = system: EPHA4
EPHA5 = system: EPHA5
EPHA6 = system: EPHA6
EPHA7 = system: EPHA7
EPHA8 = system: EPHA8
EPHB1 = system: EPHB1
EPHB2 = system: EPHB2
EPHB3 = system: EPHB3
EPHB4 = system: EPHB4
EPHB6 = system: EPHB6
ERBB2 = system: ERBB2
ERBB3 = system: ERBB3
ERBB4 = system: ERBB4
ERK1 = system: T1, ERK1
T1 construct: gene MAPK3

ERK2 = system: T2, ERK2
T2 construct: gene MAPK1

ERK3 = system: T3, ERK3
T3 construct: gene MAPK6

ERK4 = system: T4, ERK4
T4 construct: gene MAPK4

ERK5 = system: T5, ERK5
T5 construct: gene MAPK7

ERK8 = system: T6, ERK8
T6 construct: gene MAPK15

ERN1 = system: ERN1
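Further: KINOMEscan kinase panel screen.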

| SMILES | %Inh (EPHA4) | %Inh (EPHA5) | %Inh (EPHA6) | %Inh (EPHA7) | %Inh (EPHA8) | %Inh (EPHB1) | %Inh (EPHB2) | %Inh (EPHB3) | %Inh (EPHB4) | %Inh (EPHB6) | %Inh (ERBB2) | %Inh (ERBB3) | %Inh (ERBB4) | %Inh (ERK1) | %Inh (ERK2) | %Inh (ERK3) | %Inh (ERK4) | %Inh (ERK5) | %Inh (ERK8) | %Inh (ERN1) |
| --- | --- | --- | --- | --- | --- | --- | --- | --- | --- | --- | --- | --- | --- | --- | --- | --- | --- | --- | --- | --- |
| Cc1ccc(C(=O)Nc2ccc(Nc3ccnc4cc(-c5ccccn5)ccc34)cc2O)cc1.Cl [GW440146] | 0% | 0% | 0% | 4% | 10% | 5% | 14% | 0% | 0% | 48% | 38% | 0% | 31% | 5% | 0% | 0% | 10% | 0% | 0% | 0% |
| O=C(Nc1ccccc1)Nc1cccc(Oc2ccc3nccn3n2)c1 | 0% | 0% | 0% | 0% | 0% | 0% | 3% | 0% | 10% | 9% | 38% | 53% | 0% | 0% | 0% | 0% | 0% | 0% | 0% | 0% |
| CN1C(=O)C(Nc2ccc(Cl)c(C(=O)O)c2)=C(c2ccc(Cl)cc2)C1=O [SB-404290] | 1% | 0% | 2% | 2% | 19% | 9% | 0% | 7% | 0% | 28% | 0% | 0% | 8% | 0% | 0% | 0% | 0% | 1% | 0% | 0% |
| COc1cccc(-c2cc(-c3c[nH]nc3-c3ccccn3)ccn2)c1 [GW680338] | 2% | 0% | 0% | 0% | 8% | 7% | 16% | 2% | 15% | 0% | 5% | 17% | 0% | 4% | 0% | 16% | 8% | 0% | 0% | 0% |
| CC(C)(C)c1ccc(C(=O)Nc2cn3cc(Cl)ccc3n2)cc1 | 0% | 0% | 0% | 0% | 0% | 0% | 0% | 0% | 0% | 8% | 14% | 0% | 0% | 0% | 0% | 0% | 0% | 0% | 0% | 0% |
| CCCc1ccc(S(=O)(=O)NC2CCN(c3ccnc(Nc4ccc(F)cc4)n3)C2)cc1 (centres unmarked) [GSK1379715] | 13% | 0% | 6% | 2% | 23% | 0% | 6% | 15% | 15% | 2% | 7% | 1% | 25% | 0% | 18% | 0% | 13% | 0% | 15% | 0% |
| Cc1ccc(NC(=O)Nc2cccc(Cl)c2)cc1-c1ccc(C(=O)Nc2ccncc2)cc1 [GSK1398468] | 18% | 0% | 11% | 3% | 38% | 26% | 15% | 4% | 19% | 0% | 24% | 0% | 7% | 0% | 0% | 7% | 3% | 0% | 0% | 0% |
| Nc1ncnc2[nH]c(-c3ccccc3)nc12 [AH5015] | 23% | 0% | 8% | 29% | 25% | 0% | 8% | 16% | 19% | 25% | 14% | 0% | 0% | 4% | 0% | 0% | 0% | 0% | 31% | 12% |
| O=S(=O)(c1ccc(-c2ccnc3[nH]ccc23)cc1)N1CCCC1 [GSK846226] | 0% | 0% | 0% | 3% | 4% | 3% | 0% | 14% | 4% | 9% | 0% | 0% | 0% | 0% | 0% | 11% | 30% | 0% | 0% | 35% |
| CN(C)CCN(C)C(=O)c1cc(-c2ccncc2)c(-c2ccc(Cl)c(O)c2)o1.Cl.Cl [SB-710397] | 6% | 0% | 8% | 13% | 16% | 8% | 12% | 11% | 5% | 5% | 53% | 26% | 33% | 2% | 0% | 0% | 0% | 0% | 0% | 0% |
